From PubChem
FMDV antiviral = High Throughput Screening for Foot and Mouth Disease Virus Antivirals | FMDV antiviral cell-based qHTS | 410,000 compounds, 1.2% hits | Potency, µM (top dose mostly 57.9 µM), hits mostly inhibitors; calls by dose curve; tested in HEK293T cells; note: read-out not given here; nearly all actives have a fitted effect of over 45% in size
RE007 growth inh = qHTS Assay for Inhibitors of the HIV-1 protein Vpr | S. pombe RE007 Vpr strain, BacTiter-Glo ATP luminescence, 24 h | Potency, µM (doses to about 92.2 µM), usual class: inhibitors | 360,000 compounds, 0.21% hits | AID 651644, 2012; active = well fitted falling curve with a large enough effect; inconclusive = small, poorly fitted or top-dose-only effect; inactive = no such curve, though single readings can be large or run the other way; note: nearly all actives have a fitted effect of over 50% in size
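Fission yeast RE007 carrying one integrated HIV-1 vpr copy, seeded at OD 0.01 in PMG+AL medium with 23 nL pinned compound. Grown 24 h at 30 degrees; viability read by BacTiter-Glo luminescence after 5 min.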
TbPYK inhibitor = qHTS of Trypanosoma Brucei Inhibitors; TbPYK enzyme, Kinase-Glo Plus ATP luminescence, 45 min; pyruvate kinase (Trypanosoma brucei), Q57TT1; Potency, µM (titrated, usually from 76.8 µM), usual class: inhibitors; AID 624173, 2012; 410,000 compounds, 0.12% hits; note: nearly all actives have a fitted effect of over 50% in size
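TbPYK + substrate in 50 mM TEA pH 7.2, 100 mM KCl, 10 mM MgCl2, 0.05% BSA, 0.01% Tween-20; cpd pinned; ADP 130 uM final; 45 min RT; Kinase-Glo Plus 10 min; luminescence endpoint.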
Sm TGR inh = qHTS Assay for the Inhibitors of Schistosoma Mansoni Peroxiredoxins. 360,000 compounds, 3% hits. Schistosoma mansoni thioredoxin glutathione reductase (TGR), Q962Y6. purified TGR, DTNB reduction, TNB absorbance 405 nm. Potency, µM (top dose mostly 114 µM), actives largely listed as inhibitors; note: nearly all actives have a fitted effect of over 60% in size
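Kinetic colorimetric format: TGR-catalysed, NADPH-driven DTNB reduction monitored via TNB absorbance. Enzyme dispensed at 20 nM; compound exposure 15 min at room temperature before reaction start.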
Giardia FBPA inh-1 = qHTS Assay for Inhibitors of Fructose-1,6-bisphosphate Aldolase from Giardia Lamblia. purified Giardia FBPA. Potency, µM (titrated, usually from 59.6 µM), usual class: inhibitors. 290,000 compounds, 0.71% hits; note: nearly all actives have a fitted effect of over 55% in size
Target sequence (A8B2U2 whole entry, looked up): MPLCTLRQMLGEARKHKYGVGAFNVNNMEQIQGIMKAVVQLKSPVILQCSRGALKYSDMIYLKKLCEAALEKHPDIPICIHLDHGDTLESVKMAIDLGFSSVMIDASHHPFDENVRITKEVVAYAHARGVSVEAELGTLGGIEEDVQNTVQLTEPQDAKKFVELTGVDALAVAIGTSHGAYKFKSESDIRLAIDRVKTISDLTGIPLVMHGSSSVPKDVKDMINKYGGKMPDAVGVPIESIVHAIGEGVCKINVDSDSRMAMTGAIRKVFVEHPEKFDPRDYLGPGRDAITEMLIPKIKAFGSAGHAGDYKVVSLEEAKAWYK
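40 nM FBPA preincubated 10 min at RT with compound (up to 57.5 uM final), then substrate plus GAPDH/TPI/NAD/arsenate coupling and diaphorase/resazurin added. Fluorescence read after 20 min at RT, 525/598 nm.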
HCMV inh = qHTS Assay for inhibitors of the human cytomegalovirus (HCMV) | activity change, negative = inhibition, % at 57.5 µM | HFF cells, HCMV-luciferase reporter, 72 h; hits give low values | 410,000 compounds, 4.5% hits; in the data active = activity change below about -60%; inconclusive = no clear call, values can overlap the other calls; inactive = above about -39%
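Inhibition of viral replication was scored as loss of reporter luminescence in HFFs infected with HCMV-luciferase (MOI 1 PFU/cell) for 72 h; compounds tested at 2 doses, normalized to buffer and Salinomycin controls.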
Giardia growth = qHTS Assay for Inhibitors of Fructose-1,6-bisphosphate Aldolase from Giardia Lamblia: Giardia lamblia growth inhibition | shares compounds with Giardia FBPA inh-1 | Giardia lamblia trophozoite growth inhibition | Potency, µM (series often up to 57.5 µM), usual class: inhibitors | 1,500 compounds, 5% hits;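 note: trophozoites exposed to compound for 48 h at 37 °C; nearly all actives have a fitted effect of over 70% in size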
Mammal cell tox = qHTS Assay for Inhibitors of Fructose-1,6-bisphosphate Aldolase from Giardia Lamblia: Mammalian cellular toxicity; shares compounds with Giardia FBPA inh-1; mammalian cell viability counter-screen, qHTS; Potency, µM (top dose mostly 57.5 µM), hits mostly inhibitors; 1,500 compounds, 4% hits; AID 2786, 2010;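 note: Chinese hamster ovary cells used as mammalian cytotoxicity surrogate; viability measured as cellular ATP by luminescence; compound exposure lasted 48 h before reading; nearly all actives have a fitted effect of over 60% in size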
Giardia FBPA inh-2 = qHTS Assay for Inhibitors of Fructose-1,6-bisphosphate Aldolase from Giardia Lamblia: Primary screen confirmation; shares compounds with Giardia FBPA inh-1; purified Giardia aldolase enzyme activity, qHTS; Potency, µM (highest dose often 57.5 µM), most hits filed as inhibitors; 1,500 compounds, 5% hits; AID 2787, 2010; note: nearly all actives have a fitted effect of over 45% in size
Rabbit FBPA inh = qHTS Assay for Inhibitors of Fructose-1,6-bisphosphate Aldolase from Giardia Lamblia: Rabbit FBPA Selectivity. shares compounds with Giardia FBPA inh-1. Rabbit muscle FBPA enzyme inhibition, selectivity counter-screen. Potency, µM (titrated, usually from 57.5 µM), usual class: inhibitors. 1,500 compounds, 4% hits; note: nearly all actives have a fitted effect of over 60% in size
Target sequence (P00883 whole entry, looked up): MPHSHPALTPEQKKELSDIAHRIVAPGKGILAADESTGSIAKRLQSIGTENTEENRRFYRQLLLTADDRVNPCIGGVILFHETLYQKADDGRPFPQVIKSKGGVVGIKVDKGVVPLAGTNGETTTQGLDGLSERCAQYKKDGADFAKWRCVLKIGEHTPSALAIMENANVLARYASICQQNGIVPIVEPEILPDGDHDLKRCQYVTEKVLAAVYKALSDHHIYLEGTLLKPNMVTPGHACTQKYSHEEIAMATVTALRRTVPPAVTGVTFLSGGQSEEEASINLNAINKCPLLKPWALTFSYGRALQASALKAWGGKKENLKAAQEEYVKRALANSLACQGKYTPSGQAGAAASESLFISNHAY
GAPDH coupling = qHTS Assay for Inhibitors of Fructose-1,6-bisphosphate Aldolase from Giardia Lamblia: Coupling assay counterscreen confirmation; shares compounds with Giardia FBPA inh-1; GAPDH coupling enzyme counterscreen, biochemical, qHTS; Potency, µM (top dose mostly 57.5 µM), actives largely listed as inhibitors; 1,500 compounds, 6% hits; note: nearly all actives have a fitted effect of over 55% in size
Hits are given with their value; i = inactive; ? = inconclusive; nt = no result given; [ ] = another dose, or the depositor's remark. An excerpt weighted towards active compounds, which were near 7.7% of everything screened. Unless noted, calls come from the whole dose curve; as a rule, active = well fitted curve in the direction sought with a large enough effect; inconclusive = small, poorly fitted or top-dose-only effect, or another doubt; inactive = no such curve, though single readings can be large; an effect the other way counts as inactive or inconclusive.

SMILES	FMDV antiviral	RE007 growth inh	TbPYK inhibitor	Sm TGR inh	Giardia FBPA inh-1	HCMV inh	Giardia growth	Mammal cell tox	Giardia FBPA inh-2	Rabbit FBPA inh	GAPDH coupling
COc1ccc(NC(=O)CN(c2cccc(C)c2C)S(=O)(=O)c2ccccc2)cc1OC	i	nt	i	i	nt	i	nt	nt	nt	nt	nt
COc1cccc(N2CCN(Cc3ccco3)CC2)c1	i	i	i	i	25µM	i	?	i	i	i	i
Cn1ccnc1C(=O)c1cc(SCC(=O)NC2CC2)nc2ccccc12	i	i	i	i	i	i	nt	nt	nt	nt	nt
O=C(/C=C/c1ccccc1)c1ccc2c(c1)OCO2	i	?	i	?	i	i	nt	nt	nt	nt	nt
COC(=O)Cc1[nH]n(-c2nc3ccccc3s2)c(=O)c1C(C)=Nc1ccc(Cl)cc1	1µM	?	i	i	16µM	i	?	i	i	i	i
O=C(O)c1[nH]c(=O)[nH]c(=O)c1F	i	i	i	i	20µM	i	i	i	i	i	i
CCOc1ccccc1CNc1ncnc2onc(-c3ccc(F)cc3)c12	?	nt	i	i	nt	i	nt	nt	nt	nt	nt
CN=C(NC)NCc1ccccc1	nt	nt	i	nt	nt	nt	nt	nt	nt	nt	nt
CCOC(=O)c1cnc(-c2ccccc2O)nc1Cl	i	i	i	i	20µM	i	?	i	?	?	?
CCN(CC)CCN(Cc1cc2cc3c(cc2[nH]c1=O)OCCO3)C(=S)NCC1CCCO1 (stereo not given)	i	i	i	nt	7.9µM	i	i	i	i	i	i
COc1cc(NC(=O)CSc2nc3ncnc(N)c3[nH]2)c(C(=O)O)cc1OC	i	i	i	i	11µM	i	i	i	i	i	i
N#CC(C#N)=C(C#N)c1ccc(Nc2ccccc2)cc1	?	i	i	2.8µM	22µM	i	?	i	i	i	i
CCOC(=O)c1c(-c2ccccc2)csc1NC(=O)C(C)NCCCN1CCOCC1 (stereo not given)	i	i	i	i	18µM	i	4.5µM	i	i	i	i
CC(NC(=O)CN(C)Cc1cccc(Cl)c1)c1ccccc1 (stereo not given)	i	i	i	i	nt	i	nt	nt	nt	nt	nt
CC(C)Cn1c(-c2cccc(S(=O)(=O)N3CCOCC3)c2)n[nH]c1=S	i	i	?	nt	nt	i	nt	nt	nt	nt	nt
O=[N+]([O-])c1ccc(-c2cnc(NO)nc2)cc1	i	i	i	i	i	i	nt	nt	nt	nt	nt
CCN(CC)S(=O)(=O)c1ccc2c(c1)N(CC(=O)N1CCN(c3ccc(Cl)cc3)CC1)C(=O)CO2	i	nt	i	i	nt	i	nt	nt	nt	nt	nt
CSc1ccccc1NC(=O)CN(C)Cc1cccc(Cl)c1	?	i	i	i	22µM	i	i	i	i	i	i
COC(=O)c1ccc(CC(=O)c2c(C)cc(O)cc2O)o1	i	i	i	22µM	16µM	?	i	i	16µM	40µM	?
CCN1CCc2c(sc(NC(=O)C3CCCCC3)c2C(=O)OC)C1	i	i	i	i	18µM	i	i	i	i	i	i
CCCn1nnc(NC(=S)NC(=O)C(C)(C)C)n1	i	i	i	i	5.6µM	?	i	i	i	i	i
C=CCNC(=S)NNC(=O)COc1ccc2cc(Br)ccc2c1	i	i	i	nt	i	i	nt	nt	nt	nt	nt
COc1ccc(CN2CCN(Cc3c[nH]c4ccccc34)CC2)cc1	i	i	i	i	?	i	i	i	i	i	i
COCCn1c(=O)c(-c2cn(C)c3ccccc23)nc2cnc(Oc3ccccc3)nc21	i	nt	i	nt	i	nt	nt	nt	nt	nt	nt
CCCN=C(C)c1c(-c2ccccc2)[nH]n(-c2nc3ccccc3s2)c1=O	?	i	i	i	i	i	nt	nt	nt	nt	nt
SMILES	FMDV antiviral	RE007 growth inh	TbPYK inhibitor	Sm TGR inh	Giardia FBPA inh-1	HCMV inh	Giardia growth	Mammal cell tox	Giardia FBPA inh-2	Rabbit FBPA inh	GAPDH coupling
CN1CCc2c(sc(NC(=O)c3cc(Cl)sc3Cl)c2C(N)=O)C1	i	i	i	i	32µM	i	i	?	i	i	i
c1ccc(CCN(Cc2ccccc2)C2CCN(C3CCCC3)CC2)cc1	i	i	i	i	20µM	i	45µM	i	i	i	i
CCCn1nnc(NC(=S)NC(=O)c2cccs2)n1	i	i	i	i	5µM	i	?	i	i	i	i
Cc1sc2nc(CN3CCOCC3)nc(Cl)c2c1C	i	?	i	i	i	i	nt	nt	nt	nt	nt
N#Cc1c(NC(=O)CCC(=O)O)sc2c1CCCCC2	i	i	35µM	i	16µM	i	i	i	i	i	i
COC(=O)c1ccc2c(=O)n(CCCCCC(=O)NC3CCCCC3)c(=O)[nH]c2c1	nt	nt	nt	nt	nt	i	nt	nt	nt	nt	nt
COc1ccc2nc(C)cc(N/N=C/c3cccc(OC)c3O)c2c1	i	i	i	i	i	i	nt	nt	nt	nt	nt
Cc1cc(C)c(NC(=S)NCCCSC2CCCCC2)c(C)c1	i	i	i	i	16µM	i	?	i	i	i	i
CCCCCN1C(=O)c2ccccc2[C@@]2(C(=O)OCC)Cc3cc(Cl)ccc3[C@@H]12	?	i	i	nt	nt	?	nt	nt	nt	nt	nt
CCc1ccc(OC(=O)CSc2nnc(-c3ccc4c(c3)OCO4)o2)cc1	i	nt	i	i	nt	i	nt	nt	nt	nt	nt
O=C(c1cccc(F)c1)N1CCN(Cc2ccc3c(c2)OCO3)CC1	i	i	i	i	?	i	nt	nt	nt	nt	nt
CC(=O)N1CCN(Cc2nc3cc(NC(=O)COc4cccc(C)c4)ccc3n2C)CC1	?	i	i	i	20µM	-63	?	i	i	i	i
COc1ccc(N2CCN(C(=O)CSc3nnc(C)c(=O)[nH]3)CC2)cc1	nt	i	i	?	13µM	i	i	i	i	i	i
COc1cc(OC)c(NC(=O)Cn2cnc3c(nc4n3CCCCC4)c2=O)cc1Cl	i	nt	i	i	nt	i	nt	nt	nt	nt	nt
CCCn1nnc(NC(=S)NC(=O)/C=C/c2ccco2)n1	i	i	i	7.1µM	16µM	i	i	i	i	i	i
